Assay results as given in PubChem BioAssay (NCI).
The panel holds about 83,000 compounds, 20% with a hit somewhere; the sample as a whole holds those more often.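 Step 1: grow cells in 96-well plates. Step 2: add test compound at a single concentration. Step 3: incubate 48 h. Step 4: record percent growth.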 Values without a mark were called inactive. Calls of active or inactive are those of the source. The calls were made as follows: active = growth percent below 10; inactive = the rest.

Tested on: HL-60(TB) leukemia
Experiment: NCI-60 one-dose screen, 48 h (100 = growth as untreated, 0 = no growth, -100 = all killed)
Settings: 10 µM unless noted

| Compound | growth |
| --- | --- |
| CO[C@H](C(=O)[C@@H](O)[C@@H](C)O)[C@@H]1Cc2cc3cc(O[C@H]4C[C@@H](O[C@H]5C[C@@H](O)[C@H](O)C(C)O5)[C@H](O)C(C)(O)O4)cc(O)c3c(O)c2C(=O)[C@H]1O[C@H]1C[C@@H](O[C@H]2C[C@@H](O[C@H]3C[C@@H](OC)[C@H](O)C(C)O3)[C@@H](O)C(C)O2)[C@H](O)C(C)O1 (some centres undefined) | 71% |
| O=C(Oc1ccc[nH]c1=O)c1cc([N+](=O)[O-])cc([N+](=O)[O-])c1 | 75.7% |
| COc1cc(NC(=O)c2cc(OC)c3ccn(C)c3c2)cc2c1C[C@]1(C)CC[C@@H](O)C(C)(C)[C@H]1O2 | 31.5% |
| O=[N+]([O-])c1ccc(N/N=C\c2cc(Cl)ccc2O)nc1 | -2.47% (active) |
| CN(C)c1nc(-c2cccs2)n2nc(-c3ccc(Cl)cc3)cc2n1 | 87.8% |
| N=C(N)c1ccc(-c2ccc(-c3ccc(Cl)cn3)s2)cc1 | -45.8% (active) |
| CCCCCCCCCCCCC1CCC/C=C\CCC(=O)O1 (centres undefined) | 88.6% |
| COC(=O)CCc1n(Cc2ccc3ccccc3c2)c2ccccc2[n+]1Cc1ccc2ccccc2c1 | -49.1% (active) |
| CCOC(=O)/C=C1\S/C(=N\Nc2cc(=O)[nH]c3ccc(OC)cc23)N(c2ccccc2)C1=O | 96.1% |
| CCc1cc(Cl)c(OC)c(C(=O)NCC2CCCN2CC)c1O (centres undefined) | 84.6% |
| COc1ccc2c(N)ncc(C#Cc3cc(C(=O)Nc4ccc(CN5CCN(C)CC5)c(C(F)(F)F)c4)cnc3C)c2c1 | 43.9% |
| Cc1cn(C)cn1 | 116% |
| CCCCCCCSc1ccc(C(=O)O)cc1 | 98.6% |
| Cc1cc(Nc2nc(C(=O)Nc3ccccc3)nc3ccccc23)n[nH]1 | 63.5% |
| COC(=O)CNc1nc(N(C)O)nc(N(C)O)n1 | -7.42% (active) |
| CCOC(=O)c1cnn(CC(O)c2ccc(F)cc2)c1NC(=O)Nc1ccccc1F (centres undefined) | 102% |
| CSc1nc2c(c(=O)[nH]1)C1(C(=O)Nc3ccccc31)c1c(nc(SC)[nH]c1=O)N2 | 107% |

| Compound | growth |
| --- | --- |
| CCCCCCCCCCCC1=NC(C)(C)CN1C(C)(C)CO | 58.3% |
| Cc1ccccc1-n1nnc(C(=O)Nc2nc(-c3ccccc3)c(-c3ccccc3)s2)c1C | 89.1% [50 µM] |
| Cc1ccc(NC(=O)N/C(N)=N/c2nc(=O)c3ccccc3s2)cc1 | 33.7% |
| COc1ccc(C(=O)N2c3ccccc3Sc3ccccc32)c(OC)c1 | 0.583% (active) |
| COc1c(O)c2c3c(c1OC)-c1ccccc1CC3N(S(=O)(=O)c1ccc(C)cc1)CC2 (centres undefined) | 5.73% (active) |
| C=C1C(=O)O[C@H]2[C@H]1CC/C(C=Nc1c(N)cc(C(F)(F)F)cc1C(F)(F)F)=C\CC[C@@]1(C)O[C@@H]21 | -24.9% (active) |
| CC(C)c1ccc(C(=O)Nc2nc3ccc(O)c(CN(C)C)c3s2)cc1 | 76.8% |
| COc1cc(-c2nc3occn3c2-c2ccnc(NCCCNS(=O)(=O)c3ccc(O)cc3)n2)ccc1F | 95.3% |
| C=C1C(=O)O[C@H]2[C@H]1CC/C(CNC(=O)/C=C/c1ccc(Cl)cc1Cl)=C\CC[C@@]1(C)O[C@@H]21 | -27.4% (active) |
| COc1ccc(/C=C/C(=O)c2cc3c(N)c(C(=O)Nc4cccc(Cl)c4C)sc3nc2C)cc1 | 4.92% (active) |
| COc1cc(C(=O)/C=C/c2ccc(OCCCCCC[P+](c3ccccc3)(c3ccccc3)c3ccccc3)cc2)cc(OC)c1OC | 11.5% |
| CN1CCN(C(=O)[C@@]2(C)CC[C@]3(C)CC[C@]4(C)C(=CC[C@@H]5[C@@]6(C)C/C(=C/c7ccncc7)C(=O)C(C)(C)[C@@H]6CC[C@]54C)[C@@H]3C2)CC1 | -8.87% (active) |
| O=C1c2ccccc2C(=O)c2c1ccc1c(=O)n(-c3ccccc3C(F)(F)F)nnc21 | -42% (active) |
| COc1cccc(-c2nn(-c3ccccc3)cc2-c2ccnc(NCCNC(=O)c3ccccc3)c2)c1 | 25.2% |
| COC1C/C(=N\O)C2OC(c3ccccc3)OCC2O1 (centres undefined) | 101% |
| Cc1ccc(NSc2ccccc2[N+](=O)[O-])cc1 | -6.97% (active) |
| C[C@@H](CO)[C@@H]1CC[C@]2(C(=O)N3CCN(C)CC3)CC[C@]3(C)[C@H](CC[C@@H]4[C@@]5(C)CC[C@H](O)C(C)(C)[C@@H]5CC[C@]43C)[C@@H]12 | -46.9% (active) |
